# The campaign covered roughly 650,000 compounds. About 5,900 (0.91%) were called active. For the sample, actives were picked, then their nearest neighbours and some compounds at random. Unmarked numbers belong to inactive results. Rule as the data show it: active = inhibition above about 50%; inactive = the rest.
# Molecular target: Microphthalmia-associated transcription factor (Homo sapiens) (UniProt O75030)
# Experiment: MITF inhibitors, primary screen, biochemical, AlphaScreen, human (AID 1259374);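 also: 0% = vehicle wells with protein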
# Details: AlphaScreen MITF homodimerization, bead proximity signal; at 2.6 µM; hits give high values
# Sequence of Microphthalmia-associated transcription factor (Homo sapiens) (O75030 whole entry, looked up): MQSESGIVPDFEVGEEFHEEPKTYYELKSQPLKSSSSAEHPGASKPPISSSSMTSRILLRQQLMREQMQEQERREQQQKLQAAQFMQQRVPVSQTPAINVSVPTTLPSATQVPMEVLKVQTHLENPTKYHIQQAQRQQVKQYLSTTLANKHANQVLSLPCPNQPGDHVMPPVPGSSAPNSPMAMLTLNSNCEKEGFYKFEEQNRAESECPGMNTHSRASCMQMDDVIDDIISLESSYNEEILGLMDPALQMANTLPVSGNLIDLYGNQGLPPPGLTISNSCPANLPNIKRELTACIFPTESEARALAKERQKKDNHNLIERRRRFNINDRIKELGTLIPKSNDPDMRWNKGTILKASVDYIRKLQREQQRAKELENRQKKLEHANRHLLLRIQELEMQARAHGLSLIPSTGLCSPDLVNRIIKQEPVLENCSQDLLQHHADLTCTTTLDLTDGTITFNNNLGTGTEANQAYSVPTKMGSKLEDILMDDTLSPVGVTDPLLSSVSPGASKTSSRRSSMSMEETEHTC
row,SMILES,inhibition
1,COc1ccc(CNCc2cccc(F)c2)c(OC)c1,17.1%
2,O=C(NCCc1ccccc1)c1c[nH]c2ccc(S(=O)(=O)N3CCc4ccccc43)cc2c1=O,5.29%
3,Cc1cccc(NC(=O)C(c2ccccc2)N2CCOCC2)c1 (centres undefined),2.38%
4,O=S(=O)(NCC(c1ccc2c(c1)OCO2)N1CCOCC1)c1cccs1 (centres undefined),1.27%
5,CN(Cc1ccccc1)C(=O)Cc1c(C(=O)O)n(C)c2ccccc12,12.8%
6,COc1ccc(CN[C@H]2C[C@H]3C(=O)N[C@@H](C(C)C)C(=O)N3C2)cc1,16%
7,CCOC(=O)C1=C(C)N=c2s/c(=C\c3c[nH]c4ccccc34)c(=O)n2C1c1ccc(OC)c2ccccc12 (centres undefined),12.2%
8,CSc1cccc(NC(=O)C2C3C=CC4(O3)C2C(=O)N(CCCN2CCCC(C)C2)C4C(=O)NC2CCCCC2)c1 (centres undefined),1.08%
9,N=C1/C(=C\c2ccc([N+](=O)[O-])o2)C(=O)N=C2SC(N3CCOCC3)=NN12,74.2% (active)
10,COc1ccccc1NC(=O)CN1C(=O)C2CC=C(Cl)CC2C1=O (centres undefined),2.72%
11,C=CCN(CC=C)CCCOc1ccc([N+](=O)[O-])c(C)c1,22.8%
12,O=C(NN1CCOCC1)c1cccc(F)c1,0.76%
13,O=C(NNC(=O)c1cc([N+](=O)[O-])ccc1Cl)c1cccc(Cl)c1,-0.55%
14,COc1ccc(C2C(C(C)=O)=C(C)N=C3SCC(=O)N32)c(OC)c1 (centres undefined),63.8% (active)
15,Cc1ccccc1-n1c(=S)sc2c(=O)n(-c3ccccc3)c(SCc3cc(=O)n4cc(Cl)ccc4n3)nc21,-24.2%
16,O=C(Nc1nc(-c2ccc(Br)cc2)cs1)N1CCOCC1,6.09%
17,Cc1ccc(NC(=O)CSCC(=O)Nc2ccccc2F)cc1C,4.24%
18,CSc1ccccc1N1C(=O)[C@@H]2C[C@H]1CN2C(=O)CCc1ccc2c(c1)OCO2,-0.38%
19,COc1ccc(C(=O)N2CCN(Cc3cc(OC)c(OC)cc3OC)CC2)cc1,-7.92%
20,COc1ccc(-c2nc(N)c3[nH]cnc3n2)cc1,-0.37%

row,SMILES,inhibition
1,C=CCc1cc(C)ccc1OCC(O)Cn1cnc2ccccc21 (centres undefined),4.8%
2,Cc1ccc(OCCOCCN2CCN(C)CC2)c(Br)c1,42.5%
3,O=C(Nc1cccc(N2CCC(N(CC3CCC3)CC3CCCO3)CC2)c1)c1cccnc1 (centres undefined),21.5%
4,O=C(NCc1ccccc1)NC(=O)c1cccnc1,22.7%
5,C[C@@H](OCc1ccccc1)[C@@H]1NC(=O)[C@H]2CN(C(=O)Nc3cccc(F)c3)CCN2C1=O,75.3% (active)
6,Cc1cc(C(F)(F)F)nn1CC(=O)Nc1ccc(I)c(Cl)c1,6.94%
7,Cc1ccc(C2=NN3C(=N)/C(=C/c4ccco4)C(=O)N=C3S2)cc1,-3.9%
8,O=c1[nH]cnc2nc(N/N=C/c3ccc(Cl)cc3)[nH]c12,-5.83%
9,COc1ccc(OC(=O)COc2ccc(Br)cc2)cc1,1.98%
10,Cc1cccc(NC(=O)CNCCN2CCCCC2)c1C,62.5% (active)
11,CCC1CCc2c(sc3nc(SCC(=O)Nc4ccc(Br)cc4)n(-c4ccccc4)c(=O)c23)C1 (centres undefined),10.8%
12,CCCCCCOC(=O)c1cc(C(=O)OCCCCCC)c(C)nc1C,55.6% (active)
13,CCN1C(=O)/C(=C/c2ccc(-c3ccc(Br)cc3)o2)N(CC)C1=S,-10.4%
14,CN(C)CCCNC(=O)C(=O)Nc1ccccc1F,-6.25%
15,CCN1CCN(CC(O)COc2cccc(C(=O)OC)c2)CC1 (centres undefined),53.1% (active)
16,COc1cc(C2N=C(c3ccccc3)C(C)(C)N2O)ccc1O (centres undefined),2.87%
17,C=CCN1C(=O)/C(=C\c2cc(OC)c(O)c([N+](=O)[O-])c2)C(=O)NC1=S,57.5% (active)
18,O=C(CSc1nn2c(=O)c3ccccc3nc2s1)c1ccccc1,8.41%
19,CC(C)NC(=O)Cn1nc(SCc2ccccn2)nc1N,2.01%
20,O=C(CC1OC(=O)c2ccccc21)OCC(=O)c1ccc(F)cc1 (centres undefined),18.3%

row,SMILES,inhibition
1,O=C(NCC1CCCO1)C1CCC(Cn2c(SCc3ccc([N+](=O)[O-])cc3)nc3ccccc3c2=O)CC1 (centres undefined),1.86%
2,COc1ccc(-c2csc3nc(C)n(N)c(=O)c23)cc1OC,14.4%
3,CS(=O)(=O)N(Cc1ccccc1)c1ccccc1C(=O)N1CCCCCC1,-12%
4,Cn1c(C(=O)O)c(CC(=O)Nc2ccc(F)cc2)c2ccccc21,-7.75%
5,CC(C)NC(=O)Nc1ccc(CN2CCN(C)CC2)cc1,-5.21%
6,O=C(CCc1ccc2c(c1)OCO2)N1CCC(c2[nH]ncc2-c2ccccc2)CC1,-0.09%
7,COc1ccc(CCNC(=S)NCCCn2ccnc2)cc1,8.73%
8,COc1ccc2c(c1)CC(C(=O)Nc1ccc(-c3cn[nH]c3)cc1OCC(N)=O)CO2 (centres undefined),52.7% (active)
9,Clc1ccc(-c2csc(Nc3cccc4ccccc34)n2)cc1Cl,0.76%
10,CC1CCN(S(=O)(=O)c2ccc(Cl)c(C(=O)Nc3ccccc3[N+](=O)[O-])c2)CC1,51% (active)
11,O=C(Nc1nc2ccccc2s1)C(Cc1ccccc1)N1C(=O)c2ccccc2C1=O (centres undefined),-3.65%
12,CN1C(=O)CSC1=Nc1ccc(Cl)c(Cl)c1,-5.98%
13,CC1=C(C#N)C(=O)NC(=O)/C1=C/c1ccc(-c2ccc(Cl)cc2Cl)o1,13.9%
14,COc1ccc(C2CC(=O)C3=C(C2)Nc2ccccc2N(C(=O)c2ccc(Cl)c(Cl)c2)C3c2ccc(C)cc2)cc1 (centres undefined),-2.68%
15,COc1cccc(OC)c1C(=O)OCC(=O)/C(C#N)=C(\C)N,-4.31%
16,O=C1N[C@H](CO)C(=O)N2CCN(Cc3cccc(F)c3)C[C@H]12,10.2%
17,CCSc1ccccc1C(=O)N1CCN(c2ccc(-c3ccccn3)nn2)CC1,121% (active)
18,CCC(C(=O)N1CCN(C(=O)C(CC)c2ccccc2)CC1)c1ccccc1 (centres undefined),6.26%
19,O=C(O)C1c2ccccc2C(=O)N(Cc2ccc(F)cc2)C1c1cccc(F)c1 (centres undefined),10.8%

# Source: PubChem BioAssay AID1259374 (The Scripps Research Institute Molecular Screening Center, 2018)
